Results on twelve molecules are retold here after PubChem BioAssay (Tox21).

For assay [1], the target named is Retinoic acid receptor RXR-alpha (Homo sapiens) (UniProt P19793). Briefly: qHTS assay to identify small molecule agonists of the RXR signaling pathway (AID 1159527; calls by dose curve; further: nearly all actives have a fitted effect of over 35% in size). The procedure, abridged: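 Using 9-cis retinoic acid as the reference agonist, chemicals were tested in HEK 293T cells […] for 16 hr; substrate loading lasted 2 hr at room temperature.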
A general note: Quantitative high-throughput screening tests each substance at several concentrations.

A short description of assay [2]: qHTS assay to identify small molecule antagonists of the estrogen related receptor (ERR) signaling pathway from Tox21 library - cell viability counter screen (AID 1224834). Further: nearly all actives have a fitted effect of over 30% in size. The procedure, abridged: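 Cytotoxicity of test substances is gauged in the same ERR cells used for the antagonist screen, after 17.5 h of compound treatment at 37 C, by CellTiter-Fluor fluorescence measured after 30 min.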

The nature of assay [3]: qHTS assay to identify small molecule antagonists of the constitutive androstane receptor (CAR) signaling pathway - cell viability counter screen (AID 1224837). Further: series mostly up to about 92 µM; nearly all actives have a fitted effect of over 45% in size. The gist of the method: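 Multiplexed cytotoxicity read-out for the CAR antagonist screen: double-stable HepG2-CYP2B6-hCAR cells co-treated with 50 nM CITCO (final) and compound over 15 concentrations, incubated 23 hr, then assessed by CellTiter-Fluor fluorescence.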

Assay [4] addresses Nuclear receptor subfamily 1 group I member 3 (Homo sapiens) (UniProt Q14994). Briefly: qHTS assay to identify small molecule agonists of the constitutive androstane receptor (CAR) signaling pathway (AID 1224839). Further: nearly all actives have a fitted effect of over 15% in size. Further: potency means the concentration at half of the fitted maximal effect. The gist of the method:
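Compounds tested at 15 concentrations on HepG2 cells stably harbouring hCAR and CYP2B6-2.2kb reporter constructs, co-treated with PK11195 (0.75 uM final), 24 h at 37 C; luminescent reporter signal quantified.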

The nature of assay [5]: qHTS assay to identify small molecule antagonists of the estrogen related receptor signaling pathway with the pleiotropic PPARgamma coactivator (PGC) from Tox21 10K library - cell viability counter screen (AID 1224840; active means well fitted cell-killing curve with a large enough effect in the repeat runs, not every such curve was filed as active; further: nearly all actives have a fitted effect of over 40% in size). The gist of the method:
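Step one, plate 2,000 PGC/ERR cells per well; step two, incubate 6 h at 37 C/5% CO2; step three, pin-transfer compounds; step four, incubate 17.5 h; step five, add CellTiter-Fluor and read fluorescence after 30 min.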

Assay [6] can be described thus: qHTS assay to identify small molecule antagonists of the retinoid acid receptor (RAR) signaling pathway - cell viability counter screen (AID 1159551). Further: nearly all actives have a fitted effect of over 35% in size. The gist of the method:
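Cytotoxicity counter screen in C3RL4 cells: 6 h compound exposure with 1 uM retinol (final), viability from cellular ATP by luminescence.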

For assay [7], the target named is Luciferin 4-monooxygenase (Photinus pyralis) (UniProt P08659). As to the kind of experiment: qHTS assay to identify small molecule inhibitors of firefly luciferase (AID 1224835). Further: nearly all actives have a fitted effect of over 25% in size. Further: potency means the concentration at half of the fitted maximal effect. The procedure, abridged:
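Inhibition of purified Photinus luciferase is measured by luminescence. Substrate levels (D-luciferin, ATP) sit at their KM values. Each compound is tested in a concentration series.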

Assay [8] in a line: qHTS assay to identify small molecule agonists of the constitutive androstane receptor (CAR) signaling pathway - cell viability counter screen (AID 1224836). Further: series mostly up to about 92 µM; nearly all actives have a fitted effect of over 45% in size. The procedure, abridged:
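23 h treatment, 37 C, 5% CO2. Cell line: HepG2 stably expressing hCAR with a CYP2B6-2.2kb construct. Co-treatment: PK11195, 0.75 uM final. Read-out: CellTiter-Fluor fluorescence intensity.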

The nature of assay [9]: qHTS assay to identify small molecule agonists of the RXR signaling pathway - cell viability counter screen (AID 1159529). Further: series mostly up to about 77 µM; nearly all actives have a fitted effect of over 50% in size. The procedure, abridged: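 Compounds dissolved in DMSO were pinned onto HEK 293T cells carrying a beta-lactamase reporter under RXR-alpha control and incubated 16 hr. Cytotoxicity was then quantified by CellTiter-Glo luminescence.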
The nature of assay [10]: qHTS assay to identify small molecule antagonists of the retinoic acid receptor (RAR) signaling pathway (AID 1159552; further: nearly all actives have a fitted effect of over 50% in size). The procedure, abridged: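 Test chemicals and DMSO controls were pin-transferred onto C3RL4 cells a day after seeding; retinol (1 uM final) followed at once. Luminescent reporter output was quantified after 6 hr of co-incubation and 30 min with detection reagent.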

Assay [11] is described as follows: qHTS assay to identify small molecule agonists of the retinoic acid receptor (RAR) signaling pathway (AID 1159553). Further: potency means the concentration at half of the fitted maximal effect. The procedure, abridged:
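Agonist activity was scored in C3RL4 cells bearing a retinoic acid response element luciferase construct. Cells were treated with compounds for 6 hr at 37 C, and luciferase signal was measured as luminescence.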

Assay [12] addresses Nuclear receptor subfamily 1 group I member 3 (Homo sapiens) (UniProt Q14994). Briefly: qHTS assay to identify small molecule antagonists of the constitutive androstane receptor (CAR) signaling pathway (AID 1224838). Further: nearly all actives have a fitted effect of over 40% in size. The procedure, abridged: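 Compounds were titrated across 15 concentrations onto HepG2 cells double-stably expressing hCAR and a CYP2B6-2.2kb reporter, together with 50 nM CITCO (final). After 24 h at 37 C, luciferase activity was measured by luminescence.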

The nature of assay [13]: qHTS assay to identify small molecule antagonists of the estrogen related receptor signaling pathway with the pleiotropic PPARgamma coactivator (PGC) from Tox21 10K library (AID 1224841; call rule not given here; further: series mostly up to about 92 µM; actives are mostly falling curves and most rising ones were filed inactive; nearly all actives have a fitted effect of over 50% in size). The procedure, abridged: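 Antagonism in this quantitative HTS is taken from loss of luciferase signal in PGC/ERR cells. Cells (2,000/well) are treated with compounds in DMSO after a 6 h settling period and read by One-Glo luminescence after 18 h.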

Assay [14] can be described thus: qHTS assay to identify small molecule agonists of the estrogen related receptor signaling pathway with the pleiotropic PPARgamma coactivator (PGC) from Tox21 10K library (AID 1224842). Further: nearly all actives have a fitted effect of over 15% in size. Further: potency means the concentration at half of the fitted maximal effect. The procedure, abridged:
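Luminescence from One-Glo (30 min, room temperature) measured after PGC/ERR cells had 18 h at 37 C with pinned compound (23 nL in DMSO). Cells had been seeded at 2,000 per well and pre-incubated 6 h.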

Inconclusive results are not listed. Unmarked numbers belong to inactive results. Calls of active or inactive are those of the source. Unless noted, the call rests on the fitted dose curve; in most records, active means well fitted curve in the direction sought with a large enough effect in the repeat runs; inconclusive means weak or mixed curves; inactive means no such curve, though single readings can be large; an effect the other way counts as inactive or inconclusive.

Sequence of Luciferin 4-monooxygenase (Photinus pyralis) (P08659 whole entry, looked up): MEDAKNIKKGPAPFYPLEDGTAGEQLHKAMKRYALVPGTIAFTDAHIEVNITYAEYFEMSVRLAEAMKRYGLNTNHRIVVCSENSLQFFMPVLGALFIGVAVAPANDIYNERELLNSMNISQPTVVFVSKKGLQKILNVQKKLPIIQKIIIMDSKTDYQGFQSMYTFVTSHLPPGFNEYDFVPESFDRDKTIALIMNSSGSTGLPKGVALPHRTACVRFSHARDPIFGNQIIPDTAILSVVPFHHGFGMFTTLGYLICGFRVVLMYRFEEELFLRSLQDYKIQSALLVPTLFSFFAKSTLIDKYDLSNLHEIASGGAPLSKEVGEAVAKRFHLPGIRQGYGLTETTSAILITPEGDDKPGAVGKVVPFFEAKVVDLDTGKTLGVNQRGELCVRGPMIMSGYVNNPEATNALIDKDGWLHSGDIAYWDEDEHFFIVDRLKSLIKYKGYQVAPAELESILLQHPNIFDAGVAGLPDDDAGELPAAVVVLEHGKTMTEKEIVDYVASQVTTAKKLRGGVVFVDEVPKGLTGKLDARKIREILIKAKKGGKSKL
Sequence of Nuclear receptor subfamily 1 group I member 3 (Homo sapiens) (Q14994 whole entry, looked up): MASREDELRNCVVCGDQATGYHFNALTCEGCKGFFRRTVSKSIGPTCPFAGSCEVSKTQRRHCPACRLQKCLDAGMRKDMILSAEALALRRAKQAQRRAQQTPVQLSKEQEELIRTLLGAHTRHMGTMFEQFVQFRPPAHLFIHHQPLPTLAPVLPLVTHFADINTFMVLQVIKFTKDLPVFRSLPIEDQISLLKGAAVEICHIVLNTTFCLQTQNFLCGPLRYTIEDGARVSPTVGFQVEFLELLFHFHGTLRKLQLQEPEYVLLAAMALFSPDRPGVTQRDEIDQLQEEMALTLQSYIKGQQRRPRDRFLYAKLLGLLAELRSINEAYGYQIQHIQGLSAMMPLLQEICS
Sequence of Retinoic acid receptor RXR-alpha (Homo sapiens) (P19793 whole entry, looked up): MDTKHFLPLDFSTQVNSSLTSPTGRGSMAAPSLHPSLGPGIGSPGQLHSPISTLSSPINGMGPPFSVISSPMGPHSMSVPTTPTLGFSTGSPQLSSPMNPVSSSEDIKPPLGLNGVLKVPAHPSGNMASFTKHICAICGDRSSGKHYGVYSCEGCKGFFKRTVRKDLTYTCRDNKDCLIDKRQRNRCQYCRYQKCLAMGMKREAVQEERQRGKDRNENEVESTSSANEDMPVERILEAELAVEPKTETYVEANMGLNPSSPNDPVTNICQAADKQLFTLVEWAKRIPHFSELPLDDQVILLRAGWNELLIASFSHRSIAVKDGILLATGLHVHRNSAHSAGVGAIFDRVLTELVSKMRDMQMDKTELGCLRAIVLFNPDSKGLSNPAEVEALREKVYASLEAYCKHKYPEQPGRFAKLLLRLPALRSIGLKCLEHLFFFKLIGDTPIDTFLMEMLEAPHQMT

In the case of `CC1(C)OC(=O)Nc2ccc(Br)cc21`, the Potency result in assay [1], in assay [2] and in assay [4] was “inactive” throughout. Moreover, the call in assay [3] and in [5] was inactive.
Turning to `CC(C)=CCC/C(C)=C/C(=O)O`, the Potency result in assay [1] and in assay [7] was “inactive” in each case. The outcome in assay [6], in [8], in assay [3] and in [5] was inactive.
In the case of `Cc1cc(C)cc(OCC2CNC(=O)O2)c1` (stereo unspecified), the Potency entry in assay [1] and in assay [7] was “inactive” each time. Also, the call in assay [6], in assay [8], in assay [3] and in assay [5] was inactive.
With `CCCCCCOC(=O)CC(CC(=O)OCCCCCC)(OC(=O)CCC)C(=O)OCCCCCC`, the Potency entry in [9], in [10], in assay [11], in assay [2], in assay [7] and in assay [12] was “inactive” in each case. Besides, the Potency result in assay [4], in assay [13] and in assay [14] was “inactive” in each case. Also, the result in [6], in assay [8], in assay [3] and in assay [5] was inactive.
Take `O=C(O)c1cccc(C(=O)O)n1`: the Potency entry in assay [9], in assay [10], in assay [11], in [2], in [4] and in [13] was “inactive” in each case. The Potency entry in [14] was “inactive”. Moreover, the result in assay [6], in assay [8], in [3] and in assay [5] was inactive.
With `O=C1CC2(CCCC2)CC(=O)N1`, the result in assay [6], in [8], in assay [3] and in [5] was inactive. The Potency result in [10], in assay [11], in assay [2], in [7], in assay [12] and in assay [4] was “inactive” throughout.
Take `CC(C)c1ccc2oc3nc(N)c(C(=O)O)cc3c(=O)c2c1`: the Potency entry in assay [9], in [10], in [2] and in assay [13] was “inactive” throughout. For the same molecule, the call in [6] and in assay [5] was inactive. Moreover, the Potency in assay [11] was 2.11 µM (active); in [7], 0.275 µM (active); in assay [4], 0.841 µM (active); in assay [14] it was 1.33 µM (active).
`CCOC(=O)Cn1c(=O)sc2cccc(Cl)c21`: the Potency entry in assay [9], in [10], in assay [11], in assay [7], in assay [12] and in assay [13] was “inactive” throughout. Also, the Potency result in assay [14] was “inactive”. Also, the call in assay [8], in [3] and in [5] was inactive. In addition, the Potency in assay [4] is 54.5 µM (active).
On to `CCCCNc1ccccc1`, for which the Potency result in assay [9], in assay [10], in assay [11], in assay [2] and in assay [4] was “inactive” throughout. For the same molecule, the call in [6], in assay [8], in assay [3] and in assay [5] was inactive.
For `CC(C)(O)c1ccccc1`, the Potency entry in assay [9], in assay [10], in [11], in assay [2], in [7] and in assay [12] was “inactive” throughout. Moreover, the Potency entry in assay [4], in [13] and in [14] was “inactive” in each case. The outcome in [6], in assay [8], in assay [3] and in assay [5] was inactive.
As for `CC(C)COC(=O)C(C)C`, the Potency entry in [9], in [10], in [11], in assay [2], in [7] and in [12] was “inactive” in each case. Besides, the Potency entry in assay [4] and in assay [14] was “inactive” throughout. Besides, the call in assay [6], in assay [8], in assay [3] and in [5] was inactive.
Regarding `c1ccc(SCCSc2ccccc2)cc1`, the Potency entry in assay [9], in [10], in assay [2] and in assay [13] was “inactive” each time. The molecule was classed as inactive in assay [6], in [3] and in assay [5]. Moreover, the Potency in assay [11] is 6.06 µM (active); in assay [4] it was 17.1 µM (active); in assay [14], 5.4 µM (active).
